“And” between values parts separate entries of the source, which are not always exact repeats. Identical values can stand only once. The whole screen tested about 16,000 compounds, of which about 4,000 (25%) were called active. Roughly 26% stayed inconclusive and do not appear here. Calls follow the shape of the dose curve; as a rule, active = well fitted curve in the direction sought with a large enough effect; inconclusive = small, poorly fitted or top-dose-only effect, or effect the other way; inactive = no such curve, though single readings can be large or run the other way. Not all results are given here. A structure can be active in one record and inactive in another.
The compounds below were run against Cytochrome P450 2C9 (Homo sapiens) (UniProt P11712) (assay: Cytochrome panel assay with activity outcomes). Settings: recombinant CYP, pro-luciferin dealkylation, luminescence, p450-cyp2c9; series mostly up to 57.1 µM; activity, negative = inhibition: at the top concentration.
Sequence of Cytochrome P450 2C9 (Homo sapiens) (P11712 whole entry, looked up): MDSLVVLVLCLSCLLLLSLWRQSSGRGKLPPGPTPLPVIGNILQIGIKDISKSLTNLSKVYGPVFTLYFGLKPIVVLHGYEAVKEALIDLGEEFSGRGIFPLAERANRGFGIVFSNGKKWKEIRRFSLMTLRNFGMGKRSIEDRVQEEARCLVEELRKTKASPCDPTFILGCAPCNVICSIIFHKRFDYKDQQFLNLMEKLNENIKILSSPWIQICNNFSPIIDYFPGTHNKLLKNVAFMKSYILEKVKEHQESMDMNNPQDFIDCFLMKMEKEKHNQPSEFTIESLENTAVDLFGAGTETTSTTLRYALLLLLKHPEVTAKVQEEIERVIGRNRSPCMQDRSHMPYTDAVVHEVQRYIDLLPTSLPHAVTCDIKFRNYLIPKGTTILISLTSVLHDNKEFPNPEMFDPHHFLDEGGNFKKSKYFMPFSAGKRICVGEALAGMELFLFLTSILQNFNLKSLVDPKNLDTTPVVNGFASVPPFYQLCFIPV
In the case of `COc1ccc(C(CNC(=O)c2cc(=O)[nH]c3ccccc23)N2CCCC2)cc1` (stereo not drawn), the “activity, negative = inhibition” value is reported as 6.96% (inactive).
For `COc1ccc(C(=O)Nc2ccc3c(c2)nc(CN2CCN(C(C)=O)CC2)n3C)cc1`, the “activity, negative = inhibition” value was -29% (inactive).
With `O=C(c1ccco1)N1CCC2(CCCN(Cc3ccccc3)C2)CC1` the “activity, negative = inhibition” value was -28.9% (inactive).
With `COc1ccc(O[C@H]2C=C[C@@H](c3ccccc3)O[C@H]2COC(=O)CC/C(C)=N\O[C@@H](C)c2cn([C@H](CO)Cc3ccccc3)nn2)cc1` the AC50 was 1.26 µM (active).
With `Cc1ccc(-c2ccc(/C=N/NC(=S)Nc3ccccc3)o2)cc1[N+](=O)[O-]` the AC50 was 3.98 µM (active).
`CCN(CC)c1ccc2cc(C(C)=O)c(=O)oc2c1` was tested, and the AC50 was “inactive”.
In the case of `O=C1Oc2ccccc2C(=O)/C1=C\N1C(=O)N/C(=C\c2ccccc2O)C1=O`, the AC50 is reported as 1 µM (active).
With `CCOc1ccccc1NC(=O)CCC(=O)O` the “activity, negative = inhibition” value was 2.66% (inactive).
With `O=C(SCc1cccc2ccccc12)c1ccc(Cl)cc1` the activity, negative = inhibition was -1.66% [at 11.4 µM] (inactive).
For `NCCCCN`, the “activity, negative = inhibition” value was 14.3% (inactive).
With `CC1=CC(=O)C=CC1(C)C(Cl)(Cl)Cl` (stereo not drawn) the “activity, negative = inhibition” value was -19.5% (inactive).
In the case of `CN1CCN(C2=Cc3ccccc3Oc3ccc(Cl)cc32)CC1`, the AC50 is reported as “inactive”.
`O=C(CC1C(=O)N(c2ccc(Cl)cc2)C(=S)N1CCc1ccncc1)Nc1ccc(F)cc1` (stereo not drawn) was tested, and the AC50 was 0.0631 µM (active).
For `O=c1c2c(-c3ccc(Cl)cc3)csc2nc2n1CCC2`, the AC50 was 14.1 µM (active).
With `Cn1c(CCN2CCCCC2)nc2cc([N+](=O)[O-])ccc21` the “activity, negative = inhibition” value was -0.958% (inactive).
With `Clc1cccc(N/N=C/c2ccc(N3CCOCC3)cc2)c1` the “activity, negative = inhibition” value was -27.1% (inactive).
In the case of `CC(C)(C)c1ccc(CN(Cc2ccco2)Cc2nnnn2C2CCCC2)cc1`, the AC50 is reported as 3.55 µM (active).
With `Cc1ccc(Nc2nc(-c3sc(NC(=O)c4cccc(Cl)c4)nc3C)cs2)cc1` the “activity, negative = inhibition” value was -1.37% (inactive).
`Oc1ccccc1-c1nnc(-c2ccc(C(F)(F)F)cc2)o1` was tested, and the “activity, negative = inhibition” value was -14.7% (inactive).
`COc1ccccc1-c1ccc2ncnc(NCc3cccnc3)c2c1` was tested, and the activity, negative = inhibition was -19.3% [at 2.29 µM] (inactive).
In the case of `CCOc1ccc(C(=O)NC(=S)N(Cc2ccccc2)Cc2ccccc2)cc1`, the AC50 is reported as 10 µM (active).
`CN(CCO)Cc1ncccc1O` was tested, and the activity, negative = inhibition was -2.29% [at 11.4 µM] (inactive).
`COC(=O)C1=C(C)NC(C)=C([N+](=O)[O-])[C@@H]1c1ccccc1C(F)(F)F` was tested, and the AC50 was 0.158 µM (active).
`Cc1ccc([N+](=O)[O-])cc1NC(=S)NC(=O)CC(C)(C)C` was tested, and the AC50 was 2.24 µM (active).
`CC(C)=C[C@H]1[C@@H](C(=O)Oc2ccccc2C(C)C)C1(C)C` was tested, and the activity, negative = inhibition was -15.1% [at 11.4 µM] (inactive).
In the case of `COc1ccc(/C=N/n2c(C)nnc2C)c(OC)c1`, the “activity, negative = inhibition” value is reported as -19.1% (inactive).
In the case of `C[C@@H]1C[C@H]2[C@H]3C[C@@H](F)C4=CC(=O)C=C[C@]4(C)[C@@]3(Cl)[C@@H](O)C[C@@]2(C)[C@@H]1C(=O)COC(=O)C(C)(C)C`, the activity, negative = inhibition is reported as 6.05% [at 25.6 µM] (inactive).
With `Cc1cccc(N(CC(=O)NCCSCc2ccco2)S(=O)(=O)c2ccccc2)c1` the AC50 was 4.47 µM (active).
With `C=CCNC(=O)C1CCN(S(=O)(=O)CC)CC1` the “activity, negative = inhibition” value was -14.6% (inactive).
For `Cc1cc(Cl)ccc1NC(=O)CN1CCC(C(O)(c2ccccc2)c2ccccc2)CC1`, the AC50 was 7.08 µM (active).
In the case of `CN(C)c1ccccc1CN1CCCN(Cc2ccccc2N(C)C)C1c1ccncc1`, the activity, negative = inhibition is reported as -12% [at 11.4 µM] (inactive).
With `Cc1c(C(=O)Nc2cccc(C(F)(F)F)c2)oc2ccc(S(=O)(=O)N3CCOCC3)cc12` the AC50 was 1.41 µM (active).
With `CCCCn1c(SCc2c(C)noc2C)nc2cc(S(N)(=O)=O)ccc21` the AC50 was 10 µM (active).
`COc1ccc(N2C(=O)CCC(C(=O)O)C2c2ccc(F)cc2)cc1` (stereo not drawn) was tested, and the “activity, negative = inhibition” value was -15.9% (inactive).
With `CCOC(=O)N/N=C/c1ccccc1F` the “activity, negative = inhibition” value was -7.31% (inactive).
With `CCc1ccc2c(c1)c(N=NC1=NC(=O)CS1)c(O)n2CC` the AC50 was 12.6 µM (active).
`O=C(Nc1ccc2ccccc2c1)[C@H]1C[C@@H]1[C@H](NP(=O)(c1ccccc1)c1ccccc1)c1ccccc1` was tested, and the AC50 was 3.16 µM (active).
With `CC(=O)Oc1ccc2ccccc2c1C(NC(=O)Cc1ccccc1)c1ccc(Cl)cc1` (stereo not drawn) the AC50 was 1.78 µM (active).
In the case of `Cc1cc2c(nc1C)CCCN2C[C@H](O)CN1CCCc2nc(-c3ccc(Br)cc3)ccc21`, the AC50 is reported as 2.51 µM (active).
For `O[C@@H](COc1cccc2ccccc12)CN1CCOCC1`, the activity, negative = inhibition was 5.45% [at 11.4 µM] (inactive).
For `CCOC(=O)c1[nH]c2cc(OC)c(OC)cc2c1NC(=O)c1ccc2c(c1)OCO2`, the “activity, negative = inhibition” value was 8.15% (inactive).
In the case of `C[C@@H]1/C=C\CC(=O)OC[C@H]2O[C@@H](C=C[C@@H]2O)[C@H](C)/C=C\CC(=O)OC1`, the “activity, negative = inhibition” value is reported as -2.72% [at 11.4 µM] (inactive).
With `Cc1ccccc1CN1C2=NCCN2C(=O)C2=C1CCN(Cc1ccccc1)C2` the activity, negative = inhibition was -1.36% [at 11.4 µM] (inactive).
In the case of `O=S(=O)(c1ccccc1)N1CCC2(CC1)CN(Cc1nccs1)C2`, the “activity, negative = inhibition” value is reported as 16% (inactive).
For `C#CCN1C(C)=C(C(=O)OC)[C@@H](c2cccc([N+](=O)[O-])c2)C(C(=O)OCC)=C1C`, the AC50 was 0.316 µM (active).
In the case of `CCn1ncc(/C=C/C(=O)NCc2cn(C)nc2C)c1C`, the “activity, negative = inhibition” value is reported as 24.1% (inactive).
With `O=C(c1cnc(N2CCN(c3ncccn3)CC2)c2ccccc12)N1CCN(c2ncccn2)CC1` the AC50 was 6.31 µM (active).
`COCC(=O)N1CCC2(CCCN(c3cccc(-c4ccccc4)c3)C2)CC1` was tested, and the AC50 was 25.1 µM (active).
`COc1ccc2c(c1OC)C(=O)OC2[C@H]1c2c(cc3c(c2OC)OCO3)CCN1C` (stereo partly drawn) was tested, and the AC50 was 5.01 µM (active) and 2.51 µM (active).
For `Cn1c(=O)c2c(nc(Cl)n2Cc2ccc(Cl)c(Cl)c2)n(C)c1=O`, the AC50 was 6.31 µM (active).
For `Nc1nc2c(ncn2[C@@H]2C=C[C@@H](CO)C2)c(=O)[nH]1`, the “activity, negative = inhibition” value was 3.99% [at 11.4 µM] (inactive).
For `O=C(c1cc(C(F)(F)F)cc(C(F)(F)F)c1)N1CCC[C@@]2(CCN(Cc3ccncc3)C2)C1`, the AC50 was 0.0794 µM (active).
`COC(=O)NCC(c1cccnc1)N1CCN(c2ccccc2OC)CC1` (stereo not drawn) was tested, and the “activity, negative = inhibition” value was -25.7% (inactive).
With `CCn1cc(C(=O)O)c(=O)c2cnc(N3CCNCC3)nc21` the AC50 was “inactive”.
`C=C(C)[C@@H]1CC=C(C(=O)O)CC1` was tested, and the “activity, negative = inhibition” value was 3.86% (inactive).
`O=C(c1[nH]o[n+](=O)c1C(=O)c1csc2ccccc12)c1csc2ccccc12` was tested, and the AC50 was 1.58 µM (active).
For `Cc1ccccc1C(=O)c1c[nH]c(C(=O)NCC2CCCO2)c1` (stereo not drawn), the “activity, negative = inhibition” value was 25.6% (inactive).
`CCCCn1cnc2c(c(CC#N)nn2-c2ccccc2)c1=N` was tested, and the activity, negative = inhibition was -11.5% [at 11.4 µM] (inactive).
For `C=CC[C@@H]1C=C[C@H](O/N=C(\C)CCN2CCc3nc(CC)c(CC)cc3C2)[C@H](CO)O1`, the activity, negative = inhibition was -6.8% [at 11.4 µM] (inactive).
`COc1cccc(-c2cc(NCc3ccccc3OC)ncn2)c1` was tested, and the “activity, negative = inhibition” value was -9.54% [at 2.29 µM] (inactive).
With `c1ccc2nc(-c3ccncc3)ccc2c1` the AC50 was 5.01 µM (active).
`CN(C)CCCc1c2ccccc2nc2ccc(Cl)cc12` was tested, and the activity, negative = inhibition was 11.6% [at 11.4 µM] (inactive).
With `COc1ccc(CC(=O)Nc2cccc(-c3nnc(-c4ccco4)o3)c2)cc1` the AC50 was 0.316 µM (active).
In the case of `C(=N/Nc1nnc2c(n1)[nH]c1ccccc12)/c1cccnc1`, the “activity, negative = inhibition” value is reported as -16.8% [at 11.4 µM] (inactive).
In the case of `CCOC(=O)CSc1nnc(CNC(=O)c2ccc(OC)cc2)n1C1CCCCC1`, the “activity, negative = inhibition” value is reported as -9.65% (inactive).
`S=C(Nc1ccccc1)Nc1ccccc1C#Cc1ccccc1` was tested, and the AC50 was 3.98 µM (active).
`O=C(NCCN1CCOCC1)c1csc2c1CCCCC2` was tested, and the “activity, negative = inhibition” value was 24.6% (inactive).
In the case of `C[N+](C)(C)CCCCCCCCCC[N+](C)(C)C`, the “activity, negative = inhibition” value is reported as -0.917% [at 25.6 µM] (inactive).
For `COC(=O)Cn1cnc(=O)c(C#N)c1/C=C/N(C)C`, the “activity, negative = inhibition” value was -7.06% (inactive).
With `CN(CC(=O)O)CC(=O)O` the activity, negative = inhibition was -7.68% [at 11.4 µM] (inactive).
In the case of `O=C1C2C3C=CC(C2C(=O)N1CN1CCOCC1)C1C2C(=O)N(CN4CCOCC4)C(=O)C2C31` (stereo not drawn), the activity, negative = inhibition is reported as -4.42% [at 11.4 µM] (inactive).
With `Clc1ccc(-c2nc3ncccn3c2Nc2ccc3c(c2)OCCO3)cc1` the AC50 was 4.47 µM (active).
In the case of `Cc1nc(NC(=O)c2ccccc2)sc1-c1csc(Nc2ccc(Cl)cc2Cl)n1`, the “activity, negative = inhibition” value is reported as -7.22% (inactive).
With `C[N+](C)(N)Cc1csc(-c2ccc(Cl)cc2)n1` the activity, negative = inhibition was 2.29% [at 11.4 µM] (inactive).
With `CC(C)(CS)C(=O)N1CCC[C@H]1C(=O)O` the “activity, negative = inhibition” value was -24.4% [at 25.6 µM] (inactive).
With `O=C(Oc1ccccc1)N1CCC2(CC1)CCN(c1ncccn1)CC2` the AC50 was 15.8 µM (active).
`O=C(O)/C=C\C(=O)Nc1ncn[nH]1` was tested, and the activity, negative = inhibition was -8.21% [at 11.4 µM] (inactive).
With `COc1ccc(CONS(=O)(=O)c2ccc(NC(C)=O)cc2)cc1Cl` the AC50 was 12.6 µM (active).
For `C[C@@]12CCC(=O)C=C1CC[C@H]1[C@H]3CC[C@](O)(C(=O)CO)[C@]3(C)CC(=O)[C@@H]12`, the “activity, negative = inhibition” value was 18.5% [at 25.6 µM] (inactive).
With `Cc1noc(C)c1C(=O)N1CCC2(CCN(C(=O)NC(C)C)CC2)CC1` the “activity, negative = inhibition” value was -18.1% (inactive).
With `COc1cc([C@H]2c3cc4c(cc3[C@@H](O)[C@@H]3COC(=O)[C@H]23)OCO4)cc(OC)c1OC` the AC50 was 6.31 µM (active).
With `C[C@@H](C(=O)Nc1ccc2ccccc2c1)[C@@H]1C[C@@]1(C)[C@@H](NC(=O)OCc1ccccc1)c1ccccc1` the “activity, negative = inhibition” value was 6.52% (inactive).
`C[N+](C)(C)c1cc2c(nn1)Nc1ccccc1S2` was tested, and the “activity, negative = inhibition” value was -3.44% [at 11.4 µM] (inactive).
With `NS(=O)(=O)c1ccc(N=Nc2nc3[nH]c(=O)[nH]c(=O)c3[nH]2)cc1` the activity, negative = inhibition was 0.503% [at 11.4 µM] (inactive).
For `COc1ccccc1-c1ccc2ncnc(NCc3ccccc3)c2c1`, the AC50 was 0.501 µM (active).
In the case of `COc1ccc(O[C@H]2C=C[C@@H](c3ccccc3)O[C@@H]2CO/N=C\[C@@H](C)[C@H](OCc2ccccc2)C(C)C)cc1`, the activity, negative = inhibition is reported as -24.2% [at 11.4 µM] (inactive).
In the case of `COC(=O)c1nn(-c2ccc(OC)cc2)c(=O)cc1Oc1cccc(Cl)c1`, the “activity, negative = inhibition” value is reported as -7.52% (inactive).
`COc1ccc(NC(=O)c2ccc(-c3ccc(-c4noc(C)n4)cc3C)cc2)cc1N1CCN(C)CC1` was tested, and the AC50 was “inactive and 7.94 µM (active)”.
`COc1ccccc1-c1cc(Nc2ccc(F)cc2)ncn1` was tested, and the activity, negative = inhibition was -2.06% [at 2.29 µM] (inactive).
In the case of `c1ccc(CNc2nc(-c3ccoc3)nc3ccccc23)cc1`, the activity, negative = inhibition is reported as -16.4% [at 2.29 µM] (inactive).
With `CCC1(O)c2ccccc2-c2ncccc21` (stereo not drawn) the “activity, negative = inhibition” value was -25.6% (inactive).
With `NC[C@@H]1O[C@H](c2ccccc2)Cc2c1ccc(O)c2O` the AC50 was 6.31 µM (active).
With `CCOc1ccccc1Nc1nc(-c2sc(NC(=O)c3ccccc3)nc2C)cs1` the AC50 was 2.51 µM (active).
% is scaled to controls: 0 for no effect and ±100 for the full control effect.
